Drawing on PubChem BioAssay (Tox21), this text covers Potency for 40 molecules.

Activity calls are given as the source filed them. A call without a number means that no potency is given here. Calls follow the shape of the dose curve; as a rule, active = well fitted activation curve with a large enough effect in the repeat runs; inconclusive = weak or mixed curves; inactive = flat fitted curve, though single readings scatter.

For this assay, the target named is KiSS-1 receptor (Homo sapiens) (UniProt Q969F8). As to the kind of experiment: Human kisspeptin (KISS1R) small molecule agonists, calcium flux assay in KISS1R-HEK293 cells (AID 1920064). The note with it: KISS1R-HEK293, calcium flux fluorescence, agonist; series mostly up to 76.8 µM. The text has this: National Center for Advancing Translational Sciences [NCATS]
Chain of KiSS-1 receptor (Homo sapiens) (Q969F8 whole entry, looked up): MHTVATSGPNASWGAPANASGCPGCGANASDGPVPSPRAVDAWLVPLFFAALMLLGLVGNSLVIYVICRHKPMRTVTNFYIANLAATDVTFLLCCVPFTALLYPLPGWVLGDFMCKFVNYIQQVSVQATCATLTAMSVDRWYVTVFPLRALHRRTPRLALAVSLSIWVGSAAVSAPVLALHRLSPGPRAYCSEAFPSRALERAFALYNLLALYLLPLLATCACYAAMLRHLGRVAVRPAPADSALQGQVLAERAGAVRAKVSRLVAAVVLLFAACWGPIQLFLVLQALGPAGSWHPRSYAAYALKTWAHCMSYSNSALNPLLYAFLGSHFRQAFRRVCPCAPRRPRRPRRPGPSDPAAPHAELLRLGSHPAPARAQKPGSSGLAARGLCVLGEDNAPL
Division of Preclinical Innovation [DPI]
U.S. Environmental Protection Agency [EPA]
National Institutes of Environmental Health Sciences [NIEHS]
National Toxicology Program [NTP]
U.S. Food and Drug Administration [FDA]
Kisspeptin and its receptor KISS1R play key roles in mammalian reproduction due to their involvement in the onset of puberty and control of the hypothalamic-pituitary-gonadal axis such as regulates GnRH release from the hypothalamus. The kisspeptin/KISS1R system also plays a direct role in peripheral organs (including the ovary, testis, uterus, and placenta) and is implicated in reproductive diseases such as miscarriage and polycystic ovary syndrome (PCOS). Abnormal KISS1R activity is associated with abnormal puberty, infertility, endometriosis, and hormone-dependent tumors. The KISS1 receptor (KISS1R, also called GPR54), a G-protein-coupled receptor (GPCR), acts (through phospholipase C) to increase intracellular inositol trisphosphate and then release intracellular calcium stores. Cell-based KISS1R-HEK293 assay is using HEK293 cells that have been genetically engineered to express the human KISS1R, which activity can be measured by calcium signaling. A compound/drug can activate (agonist) KISS1R that can be monitored by levels of intracellular calcium.
KISS1R-HEK293 cells developed by Codex Corp contain human KISS1R gene, which was stably integrated into HEK 293 cells. The compound activation can be detected by fluorescence intensity via calcium flux assay. This cell line has been used to screen the Tox21 10K compound library to identify agonists of KISS1R.
KISS1R-Hek293 cells were dispensed at 1500 cells/4uL/well in 1536-well black wall/clear bottom plates using a multidrop dispenser. After the assay plates were incubated at a 37 C/5% CO2 incubator for 18 hours, 4 microL of Calcium Dye Solution was added to each well. The plates were incubated at 37 C for 1 hour. And then 23 nL of compounds dissolved in DMSO, positive controls, or DMSO only was transferred to the assay plate by a pin tool station. The fluorescence intensity in the plates was measured using FDSS 7000EX kinetic plate reader with a filter set of Ex/Em=480/540 for 3 min at 1 sec intervals. Each test compound was measured at 15 concentrations and in triplicates.
(Calcium assays in cells follow changes in intracellular calcium, usually with a dye or a luminescent sensor.)
As to `OB(O)O`, the Potency result was “inactive”.

Take `C=CC(=O)OCCOCCOCCOCCOC(=O)C=C`: the Potency entry is “inactive”.

Regarding `CCCCCCCCCCCO`, the Potency entry was “inactive”.

As for `NC=O`, the Potency result was “inactive”.

Regarding `Cc1c(OCC(F)(F)F)ccnc1CS(=O)c1nc2ccccc2[nH]1` (stereo not given), the Potency entry is “inactive”.

For the molecule `CCC(C)(C)C(=O)O[C@H]1C[C@@H](C)C=C2C=C[C@H](C)[C@H](CC[C@@H]3C[C@@H](O)CC(=O)O3)[C@H]21`, the Potency entry is “inactive”.

For the molecule `Cc1cccc(Nc2cc(Cl)nc(SCC(=O)O)n2)c1C`, the Potency entry was “inactive”.

With `COC(=O)c1cccnc1`, the Potency entry is “inactive”.

In the case of `CC1(C)O[C@@H]2C[C@H]3[C@@H]4CCC5=CC(=O)C=C[C@]5(C)[C@@]4(F)[C@@H](O)C[C@]3(C)[C@]2(C(=O)CO)O1`, the Potency entry was “inactive”.

For the molecule `CCCCCCCCC`, the Potency entry was “inactive”.

`CCCCCCc1ccc(O)cc1O`: the Potency entry is “inactive”.

Regarding `CCCCOCCOCCOC(C)=O`, the Potency entry is “inactive”.

Consider `Nc1cc(Cl)c(N)c(Cl)c1`, for which the Potency result is “inactive”.

For `CCc1cccc(CC)c1N`, the Potency result is “inactive”.

For the molecule `c1ccc2c(c1)[nH]c1ccccc12`, the Potency entry was “inactive”.

In the case of `Clc1ccccn1`, the Potency entry was “inactive”.

For the molecule `CSc1ccc(Cl)cc1`, the Potency entry is “inactive”.

Regarding `CCCCCCCCCCCCCCCCO`, the Potency entry was “inactive”.

In the case of `CC(=O)[C@@]1(O)CC[C@H]2[C@@H]3C[C@H](C)C4=CC(=O)C=C[C@]4(C)[C@@]3(F)[C@@H](O)C[C@@]21C`, the Potency entry is “inactive”.

Regarding `CC(C)c1ccc(C(C)C)cc1`, the Potency entry was “inactive”.

As for `CN(C)C(=O)Nc1ccc(Cl)c(Cl)c1`, the Potency entry is “inactive”.

Consider `O=C(O)CC(O)C(=O)O` (stereo not given), for which the Potency result is “inactive”.

Consider `O=C(O)Cc1cccc2ccccc12`, for which the Potency result was “inactive”.

In the case of `C=Cc1cccc(C)c1`, the Potency result is “inactive”.

`Nc1ncn([C@@H]2O[C@H](CO)[C@@H](O)[C@H]2O)c(=O)n1`: the Potency entry is “inactive”.

In the case of `O=C(O)c1ccccc1C(=O)O`, the Potency entry is “inactive”.

Consider `CCOC(=O)C1OC1c1ccccc1` (stereo not given), for which the Potency result was “inactive”.

Take `O=C1c2c(O)cccc2Cc2cccc(O)c21`: the Potency result was “inactive”.

As for `COc1ccc([N+](=O)[O-])cc1N`, the Potency entry was “inactive”.

With `CC(=O)Oc1ccc(C(c2ccc(OC(C)=O)cc2)c2ccccn2)cc1`, the Potency entry was “inactive”.

For `COc1ccc(C)cc1N`, the Potency entry is “inactive”.

For the molecule `C=CCOC(=O)C(=C)C`, the Potency entry was “inactive”.

Turning to `C#C[C@]1(O)CC[C@H]2[C@@H]3CCC4=Cc5oncc5C[C@]4(C)[C@H]3CC[C@@]21C`, the Potency entry is “inactive”.

With `CC(=O)c1ccc(S(=O)(=O)NC(=O)NC2CCCCC2)cc1`, the Potency result is “inactive”.

`Cc1ncc[nH]1`: the Potency entry is “inactive”.

Turning to `O=[N+]([O-])C(CO)(CO)CO`, the Potency entry is “inactive”.

For the molecule `Cc1cccc(C)c1O`, the Potency entry was “inactive”.

Consider `C#C[C@]1(O)CC[C@H]2[C@@H]3CCc4cc(OC)ccc4[C@H]3CC[C@@]21C`, for which the Potency result was “inactive”.

Take `CC(C)(C)c1cccc(C(C)(C)C)c1O`: the Potency entry is “inactive”.

On to `Brc1nc2ccccc2s1`, for which the Potency entry was “inactive”.
